# Sfp PPTase inh – Sfp phosphopantetheinyl transferase inhibition. Q9F4F7. Biochemical Sfp PPTase activity, qHTS. Potency, µM, inactives show largest response in the series, negative = inhibition, hits mostly inhibitors. hit rate 3.5% among 310,000;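 note: the enzyme is Sfp with the accession as filed and its product quenches rhodamine fluorescence; potency is the fitted concentration of half-maximal effect; 0% = enzyme reaction without inhibitor and -100% = no enzyme wells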
#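 Buffer: 50 mM Hepes-Na pH 7.6, 10 mM MgCl2, 0.01% Nonidet P-40, 0.01% BSA. Enzyme 15 nM, pre-exposed to compound 15 min; substrates then added and fluorescence change tracked over 30 min.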
# G9a block – G9a (human) methyltransferase inhibition; G9a H3K9 monomethylation, AlphaScreen, 2 h; Potency, µM (doses to about 102 µM), for inactives: top-dose activity, negative = inhibition, most hits filed as inhibitors; hit rate 8.8% among 350,000; note: potency is the fitted concentration of half-maximal effect; nearly all actives have a fitted effect of over 75% in size
#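 Quantitative HTS format: methyltransferase activity on a biotin-tagged H3K9 peptide is measured by AlphaScreen, using a rabbit anti-monomethyl-H3K9 antibody with streptavidin donor and anti-IgG acceptor beads. Final levels are 20 nM enzyme, 500 nM peptide, 20 uM SAM; 2 h RT.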
# CCT chaperon mod – changes cytosolic chaperonin activity; purified chaperonin ATPase assay, HTRF ADP detection, 30 min; activity change, % (concentration not given with the values), hits read low; hit rate 0.3% among 360,000; AID 651819; in the data active = activity change below about -30%
#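 ATPase activity: ADP formed was measured by HTRF Transcreener (665/615 nm ratio) after 30 min at 37 deg C with 10 uM ATP. Compounds screened at one 76 uM concentration against 40 or 20 nM TRiC in Tris pH 7.4/KCl/MgCl2/DTT buffer.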
# MmCpn inh – inhibitors of Methanococcus maripaludis chaperonin TRiC (MmCpn). AID 504842. Potency, µM (doses to about 76.9 µM), for inactives: top-dose activity, negative = inhibition, most hits filed as inhibitors. purified Mm-Cpn ATPase, ADP Transcreener TR-FRET. hit rate 0.031% among 330,000; note: potency is the fitted concentration of half-maximal effect; nearly all actives have a fitted effect of over 80% in size
#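 ATPase turnover read by TR-FRET ADP competition (Eu cryptate antibody/ADP-d2, 665/590 nm): 10uM ATP final, 25nM Mm-CPN final, 30 min 37degC after 10-min compound preincubation, pH 7.4 Tris/KCl/MgCl2/DTT buffer.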
# VDR inh – inhibitors of human vitamin D receptor. P11473. VDR-SRC2-3 peptide fluorescence polarization, 2 h. Potency, µM, for the others: max response, negative = inhibition, actives largely listed as inhibitors. hit rate 0.93% among 400,000. AID 504847; note: potency is the fitted concentration of half-maximal effect
#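 Compounds are added to VDR with labelled SRC2-3 coactivator peptide and held 2 h at room temperature. Inhibition of the VDR–peptide interaction is then read as a change in fluorescence polarization.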
# PLK1 PBD block – inhibitors of human PLK1 polo-box domain binding | P53350 | Plk1 PBD binding of FITC phosphopeptide, fluorescence polarization | Potency, µM, without a hit: max response, negative = inhibition, usual class: inhibitors | hit rate 2.8% among 360,000 | AID 720504; note: potency is the fitted concentration of half-maximal effect; series mostly up to about 57 µM; nearly all actives have a fitted effect of over 65% in size
# Target sequence (P53350 whole entry, looked up, the tested form may be a part): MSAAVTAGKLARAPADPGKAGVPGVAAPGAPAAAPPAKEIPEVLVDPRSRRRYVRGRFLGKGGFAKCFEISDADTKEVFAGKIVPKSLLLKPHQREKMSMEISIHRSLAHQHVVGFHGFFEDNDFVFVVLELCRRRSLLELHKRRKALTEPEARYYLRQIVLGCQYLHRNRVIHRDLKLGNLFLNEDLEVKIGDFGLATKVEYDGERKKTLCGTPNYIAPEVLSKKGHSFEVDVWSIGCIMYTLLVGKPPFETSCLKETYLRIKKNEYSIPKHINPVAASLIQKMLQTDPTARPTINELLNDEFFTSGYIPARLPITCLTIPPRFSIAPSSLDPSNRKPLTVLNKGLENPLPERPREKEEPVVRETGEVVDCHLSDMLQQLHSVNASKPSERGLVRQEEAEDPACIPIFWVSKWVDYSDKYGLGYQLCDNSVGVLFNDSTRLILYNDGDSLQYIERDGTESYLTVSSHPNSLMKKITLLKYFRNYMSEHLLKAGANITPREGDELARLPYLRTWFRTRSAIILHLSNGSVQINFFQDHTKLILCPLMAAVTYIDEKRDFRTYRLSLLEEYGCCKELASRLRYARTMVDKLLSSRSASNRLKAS
# * hit, by the source's call; ? = inconclusive; . = no result given; [ ] = remark or other dose. Most compounds without a hit are left out; they make up all but 10% or so of the library. Unless noted, calls come from the whole dose curve; as a rule, active = well fitted curve in the direction sought with a large enough effect; inconclusive = small, poorly fitted or top-dose-only effect, or another doubt; inactive = no such curve, though single readings can be large; an effect the other way counts as inactive or inconclusive. Unless noted, % is set by controls: 0 for no effect and ±100 for the full control effect.
SMILES,Sfp PPTase inh,G9a block,CCT chaperon mod,MmCpn inh,VDR inh,PLK1 PBD block
Cc1ccc(N/N=C2\CS(=O)(=O)N(C)c3ccsc32)cc1,-18%,45µM*,1,0%,?,-18%
O=C(CSc1ccccc1C(=O)O)c1ccccc1,13%,0%[59 µM],-1,-1%,-3%,0%
S=c1[nH]nc(-c2n[nH]c3c2CCC3)n1/N=C/C=C/c1ccccc1,-1%,.,-1,2%,-14%,?
Cc1ccc(S(=O)(=O)NN/C(=N/S(=O)(=O)c2ccccc2)c2ccccc2)cc1,9%,?,2,1%,10%,-1%
O=C(CSc1nnc(-c2cccnc2)n1-c1ccccc1)Nc1ccccn1,4%,-25%[12.7 µM],-2,-22%,-18%,3.4µM*
CCOc1ccc(CC(=O)Nc2c3c(nn2C(C)(C)C)CS(=O)(=O)C3)cc1,1%,79µM*,-4,3%,-10%,-3%
C#CCCCCCCCCCCCc1ccco1,-21%,.,.,.,35µM*,.
Cc1ccc(/C=N/c2sc3c(c2C#N)CCCCC3)o1,50µM*,14µM*,1,0%,-6%,-15%
O=c1oc2c3c(ccc2c2ccccc12)OCN(Cc1ccc(Cl)cc1)C3,.,1.4µM*,.,.,0%,.
COc1cc(C2CC(=O)C3=C(C2)Nc2ncnn2C3c2cccs2)cc(OC)c1OC (stereo not given),27%,1%,0,0%,-9%,3%
CC1CC(C)CN(c2nc(N(C)c3ccccc3)nc(N)c2[N+](=O)[O-])C1 (stereo not given),5%,10µM*,-2,0%,-2%,-6%
Cc1ccc(CSc2nc3c([nH]c4ccccc43)c(=O)n2C)cc1,.,5%[59 µM],.,.,7%,.
O=C(c1ccc(F)cc1)N1CCN(C2CCCCC2)CC1,-20%,32µM*,-2,-2%,3%,-14%
C/C(CC(=O)Nc1ccc(Cl)cc1Cl)=N\NC(N)=S,10%,17%[0.501 µM],-3,-1%,-24%,-6%
CC(=O)c1cc2c(cc1NC(=O)CCC1CCCC1)OCO2,6%,147%[59 µM],.,3%,.,.
CCCCn1c(N)c(N(Cc2ccccc2OC)C(=O)CN2C(=O)NC(C)(c3ccccc3)C2=O)c(=O)[nH]c1=O (stereo not given),.,5.6µM*,0,-2%,-6%,-4%
Cc1ccc(C(=O)c2cc(C)sc2N)cc1,-25%,40µM*,-3,0%,?,-17%
CC1CCCC(C)N1C(=O)COC(=O)CSc1ccc([N+](=O)[O-])cc1 (stereo not given),.,?,-2,1%,-30%,19µM*
CC1CN(C(=O)COc2coc(CN3CCc4ccccc4C3)cc2=O)CC(C)O1 (stereo not given),.,45µM*,0,0%,-23%,-4%
COc1ccc(C2CC(c3ccccc3)Oc3ccc(OC)cc32)cc1 (stereo not given),4%,.,.,.,-26%,.
Cc1nc2ccn(Cc3cccnc3)c(=O)c2cc1C(=O)NCc1ccc(Cl)cc1,.,10%[59 µM],.,.,2%,.
O=C(C[n+]1cc(Br)cc(Br)c1)c1ccc(Cl)cc1,4%,?,-3,-4%,9%,-12%
Cc1cc(C)nc(SCC(=O)c2ccc(C)c(C)c2)n1,-9%,37%,3,0%,-6%,-1%
COc1ccc(-n2c(=S)[nH]c3[nH]ncc3c2=O)cc1,50µM*,.,-1,1%,-3%,-10%
CN1/C(=C\C=C2/SC(=S)N(CC(=O)O)C2=O)C(C)(C)c2ccccc21,22µM*,18µM*,-1,-3%,0%,113%
COc1ccc(NC(=O)CN2CCN(C(=O)c3ccco3)CC2)c(OC)c1,11%,-5%[12.7 µM],0,1%,-5%,-5%
COc1ccccc1N1CCN(Cc2nc(N)nc(Nc3ccccc3)n2)CC1,7%,79µM*,-4,-3%,-12%,-1%
COc1ccc(-c2nc(Cn3c(=O)cc(-c4ccccc4)c4c(C)nn(C)c43)c(C)o2)cc1OC,.,-42%[59 µM],.,.,12%,.
Cc1cccc(CS(=O)(=O)Cc2ccc(C(=O)NCCc3ccccc3)o2)c1,14%,37%[59 µM],1,2%,-18%,27µM*

# Source: PubChem BioAssay (National Center for Advancing Translational Sciences (NCATS))
